Bioassay records: PubChem BioAssay, several laboratories
Only some compounds are listed: those with a hit (about 6.2% of all), similar ones and a draw of the others.
Mot1-301 SUMO: yeast Mot1-301 growth rescue at high temperature, primary screen, SUMOylation pathway inhibitor project, S. cerevisiae, ATP luminescence, 38.5C; S. cerevisiae Mot1-301 growth rescue; percent above DMSO median, 100 means doubled; growth rescue, % at 18.8 µM; 320,000 compounds, 1% hits; AID 2716, 2010;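 active = every valid replicate shows activation above 250% relative to neutral control wells; inactive = the rest, any valid replicate at or below 250%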;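 also: OY570 slx delta 5 strain wells were the positive control but not used for scaling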
H9c2 protect: cardioprotection against H2O2-induced cell death, primary screen, uHTS, H9c2 cells, ATPLite luminescence. AID 588492, 2011. protection from H2O2 cell death, % at 20 µM. H9c2 cardiomyocytes, H2O2 injury protection, 2 h. 360,000 compounds, 0.63% hits;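 active = compounds giving at least 50% protection of heart cells from peroxide-induced death in the single-dose screen, raw or plate-pattern-corrected value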;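 also: 0% = DMSO wells with peroxide and 100% = DMSO wells without peroxide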
NTR1 ag: agonists of human NTR1, primary screen, imaging, U2OS cells, beta-arrestin-GFP, high content; Neurotensin receptor type 1 (Homo sapiens), P30989; activation, % at 20 µM; AID 493036, 2011; NTR1-U2OS beta-arrestin-GFP spot imaging, agonist mode; 330,000 compounds, 0.17% hits;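 active = activation at or above 40% of the spot to cytoplasm intensity ratio, with at least 20 cells analyzed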;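 also: 0% = DMSO without peptide and 100% = 100 nM NTR1 peptide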
AHR activator: AHR activators, primary screen, cell-based, luminescence, luciferase reporter, human. Aryl hydrocarbon receptor (Homo sapiens), P35869. AHR-responsive luciferase reporter cells. activation, % at 5 µM. 320,000 compounds, 2.5% hits. AID 2796, 2010; in the data active = activation above about 47%;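 also: 0% = vehicle wells and 100% = reference agonist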
AI-2 QS mod: Vibrio harveyi AI-2 quorum sensing modulators, primary screen, JMH597 strain, luminescence/OD600 ratio. 300,000 compounds, 0.4% hits. Vibrio harveyi JMH597 AI-2 luminescence/OD600 ratio, 9 h; hits give low values; strain lacks LuxN and CqsS sensors; 0 = neutral-control median. activity change, % at 7.5 µM; in the data active = activity change below about -75%, passing the limit was not always enough;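 also: luminescence divided by OD600 gain over 9 h not by final OD600 alone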
GRIN3A LBD mod: binders of NR3A ligand-binding domain, primary screen, biophysical, differential scanning fluorimetry, uHTS | Glutamate receptor ionotropic, NMDA 3A (GRIN3A) ligand-binding domain | NR3A LBD differential scanning fluorimetry, Tm shift; 0% = protein alone, 100% = glycine-bound protein | Tm shift relative to glycine control, % at 25 µM | 340,000 compounds, 2.5% hits;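 active = melting temperature shift of at least 10% of the positive control shift, at one fixed dose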
Starred values were filed as active, the others as inactive; ? = inconclusive; · = not tested or not shown.

SMILES	Mot1-301 SUMO	H9c2 protect	NTR1 ag	AHR activator	AI-2 QS mod	GRIN3A LBD mod
O=C(CSCc1ccccc1)Nc1ccc2c(c1)OCO2	18	8	-2	15	-1	-1
CSc1nc(N)nc(SCC(=O)Nc2ccc(Cl)cc2)c1C#N	43	-13	26	6	8	29*
CC1CC(C)CN(C(=O)C(C)N2CCN(S(=O)(=O)c3ccc(Br)s3)CC2)C1 (stereo not given)	-10	-1	3	0	·	0
O=C(Cc1ccc(Br)cc1)NC1CCN(Cc2ccccc2)CC1	283*	0	2	2	11	-1
COCCOc1ccc(C(F)(F)F)cc1NC(=O)c1ccc(C(F)(F)F)cc1	63	0	4	70*	35	-7
COc1ccc(NC(=O)Nc2cccs2)cc1Cl	-13	-9	0	13	13	30*
CCCCCCSc1ccc([C@@H]2[C@H]3C(=O)N(CC)C(=O)[C@H]3[C@]3(C(=O)OC)CCCCN23)cc1OC	-13	0	-1	1	·	5
COc1cccc(C(=O)N/N=c2/oc3ccccc3cc2C(N)=O)c1	155	34	1	18	25	1
CCSc1nsc(NC(=O)Nc2cccc(F)c2)n1	58	-16	19	-11	?	32*
O=C1CCCN1CC(O)CS(=O)(=O)Cc1ccc(Cl)c(Cl)c1 (stereo not given)	-5	1	-2	5	14	1
OC(CNCCc1ccc(C(F)(F)F)cc1)COC(c1ccccc1)c1ccccc1 (stereo not given)	-32	-24	66*	5	-6	-4
COc1ccc(NC(=O)C2(C)CCN2CCOc2ccccc2)cc1OC (stereo not given)	·	7	·	·	·	·
NC(=O)c1ccsc1NC(=O)COC(=O)c1ccc([N+](=O)[O-])o1	-1	40	7	1	·	12*
COc1cc(OC)cc(C(=O)Nc2ccc(C(=O)Nc3ccccc3OC)cc2)c1	60	51*	1	-2	·	35*
S=C(NC1CC1)N1CCc2ccccc2C1	-19	-7	2	3	7	-1
COc1ccc(C(=O)N/C(=C\c2cn(S(=O)(=O)N(C)C)c3ccccc23)C(=O)N2CCCC2)cc1	·	5	·	·	·	·
C[C@H](NC(=O)c1ncn2c1C(=O)N(C)CC2)C(=O)OC(C)(C)C	·	-2	·	·	·	·
CCCCCCCCCC[N+](C)(C)CC/C=C1/c2ccccc2Sc2ccc(Cl)cc21	72	-20	29	0	?	22*
CN1C(=O)c2cccc3c(S(=O)(=O)NCCc4ccccc4)ccc1c23	-6	-4	-1	1	25	16*
O=C(CCCCC(=O)NN=Cc1ccc2c(c1)CCC2)NN=Cc1ccc2c(c1)CCC2	·	0	·	·	·	·
O=C(Cn1cnc2scc(-c3ccc(Cl)cc3)c2c1=O)N1CCOCC1	14	-4	0	6	2	0
CCOC(=O)C1=C[C@@H](CC)N(S(=O)(=O)c2ccccc2)[C@H]1c1ccccc1	·	-3	·	·	·	·
CN1CCc2c(C#N)c(N3CCOCC3)nc(NCC3CCCO3)c2C1 (stereo not given)	-25	5	2	-3	22	0
COc1ccc(Cl)c2c1[nH]c1nc(SCc3cccnc3)nnc12	-6	-2	21	32	36	3
COc1ccc(/C=N/N2CCOCC2)cc1Cn1cc([N+](=O)[O-])cn1	-3	0	0	1	9	-2
SMILES	Mot1-301 SUMO	H9c2 protect	NTR1 ag	AHR activator	AI-2 QS mod	GRIN3A LBD mod
CC1CCN(C(=O)c2[nH]cnc2C(=O)Nc2ccon2)CC1	5	-1	4	-3	·	0
COc1cc(/C=C/C(=O)Nc2ccc(S(=O)(=O)Nc3ncccn3)cc2)ccc1OCC#N	·	-3	·	·	·	-13
Cc1cc(C(=O)N/N=C/c2c3ccccc3cc3ccccc23)n[nH]1	-8	5	1	98*	19	-2
Cn1c(CNC2CCCCC2)nc2ccccc21	-8	-4	-2	19	15	-2
O=C1c2ccccc2C(=O)N1OCc1ccc(Cl)cc1	-13	11	-1	51*	3	-2
S=c1[nH]c(-c2ccccc2)cn1/N=C/c1cccs1	-7	-3	3	67*	9	-1
COc1ccc(-n2nnnc2S(=O)(=O)Cc2ccc(C(=O)O)cc2)cc1	-9	-2	1	3	-49	0
CN1CCc2c(sc(NC(=O)c3ccc([N+](=O)[O-])o3)c2C(N)=O)C1	-18	-15	0	2	-102*	-4
CCOC(=O)C1CCCN(C(=O)c2[nH]c3ccc(OC)cc3c2C)C1 (stereo not given)	-6	-3	0	4	14	3
C=CCn1c(SCc2nc3ccccc3c(=O)[nH]2)nc2ccccc2c1=O	2	12	-1	60*	21	-1
CCCc1[nH]n(-c2ccc([N+](=O)[O-])cc2)c(=O)c1C=NCCc1c[nH]c2ccccc12	-7	-18	15	6	45	22*
Cn1nc(C(F)(F)F)cc1C(=O)Nc1ccc(Cl)cc1	26	1	1	69*	-4	-1
COc1cc(-c2cc(NC(C)=O)c3ncc(-c4ccc(C(C)=O)cc4)n3c2)cc(OC)c1OC	·	61*	·	·	·	·
Cc1noc(C)c1COC(=O)C1CCN(S(=O)(=O)c2ccc(F)cc2)CC1	-2	3	-1	-1	·	0
CCOC(=O)CNc1ncc(C(F)(F)F)cc1Cl	0	-2	1	-2	11	0
O=C1CCC(c2ccc(-n3ccnc3)cc2)=NN1	-7	7	0	67*	-26	0
COc1cc(C(=O)Nc2nc(OC)c(-c3ccccc3)c(OC)n2)cc(OC)c1OC	-2	70*	2	4	16	-2
CC1CCCN(C(=O)CCNS(=O)(=O)c2ccc3c(c2)c(=O)n(C)c(=O)n3C)C1 (stereo not given)	46	1	-1	1	10	0
Cc1nn(-c2ccccc2Cl)c(Cl)c1/C=N/Nc1cccc(C(=O)O)c1	-16	-14	1	-8	26	10*
COc1ccc(C(=O)Nc2ccc(Cl)cn2)cc1S(=O)(=O)N1CCCC1	-15	9	-1	4	·	-2
CN(C)c1ccc(/C=C/c2nc3ccccc3c(=O)[nH]2)cc1	-34	-22	1	1	5	-10
